Measurements reported in PubChem BioAssay AID1224921 (Broad Institute, 2016).
Screen size: about 1,400 compounds; about 350 (25%) were called active. Roughly 2% stayed inconclusive and do not appear here. How the calls were made is not given here. Not all results are given here. Entries with a potency or affinity are not part of this list.

Experiment: inhibitors of Clostridioides difficile proliferation – 4-point retest, confirmation (AID 1224921);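 further: plate controls were DMSO wells for no effect and levofloxacin 16 µg/mL wells for full effect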
Conditions: Clostridioides difficile clinical isolate growth, OD600, 24 h, active compounds read low; at 30 µM unless noted

Max activity, inactive:
CO[C@H]1CN(C)C(=O)c2cc(NC(=O)NC(C)C)ccc2OC[C@@H](C)N(C)C[C@H]1C 4.11%, O=C(CN1CCOCC1)NCC[C@H]1CC[C@H](NC(=O)Cc2ccccn2)[C@@H](CO)O1 -9.14% [at 0.5 µM], CCCNC(=O)Nc1ccc2c(c1)C(=O)N(C)C[C@H](OC)[C@@H](C)CN(C)[C@H](C)CO2 -9.08% [at 8 µM], C[C@@H]1CN([C@H](C)CO)S(=O)(=O)c2ccc(C#CC3CCCC3)cc2O[C@H]1CN(C)C 49.4%, C[C@H]1CN([C@@H](C)CO)S(=O)(=O)c2ccc(C#CCC3CCCC3)cc2O[C@H]1CN(C)C 10.1% [at 8 µM], CC(=O)N(C)C[C@H]1Oc2cc(C#CC3CCCCC3)ccc2S(=O)(=O)N([C@H](C)CO)C[C@H]1C 12.6% [at 8 µM], C[C@H](CO)N1C[C@H](C)[C@@H](CN(C)C)Oc2cc(C#CCC3CCCC3)ccc2S1(=O)=O 7% [at 7.5 µM], O=C(Nc1cc(F)ccc1F)N[C@@H]1CC[C@H](CC(=O)N2CCc3ccccc3C2)O[C@H]1CO 38.5%, O=C(N[C@H]1C=C[C@H](CC(=O)N2CCOCC2)O[C@H]1CO)c1cccc(F)c1 -11.2% [at 1.95 µM], CO[C@@H]1CN(C)C(=O)c2ccc(NC(=O)c3ccc(F)cc3)cc2OC[C@@H](C)N(C(=O)CN(C)C)C[C@@H]1C -12.8% [at 1.95 µM], C[C@H]1CN([C@@H](C)CO)S(=O)(=O)c2ccc(C3=CCCCC3)cc2O[C@@H]1CN(C)Cc1ccncc1 42.8%, CO[C@H]1CN(C)C(=O)c2ccc(NC(=O)c3nc4ccccc4s3)cc2OC[C@@H](C)N(Cc2cccnc2)C[C@@H]1C 23.4%, COCCNC(=O)C[C@H]1C[C@H]2c3cc(NC(=O)Nc4ccc(C(F)(F)F)cc4)ccc3O[C@H]2[C@@H](CO)O1 -9.02%, O=C(C[C@H]1C[C@H]2c3cc(NC(=O)Nc4ccc(C(F)(F)F)cc4)ccc3O[C@H]2[C@@H](CO)O1)NCC1CC1 -16.4% [at 0.5 µM], COCCNC(=O)C[C@@H]1C[C@@H]2c3cc(NC(=O)Nc4ccc(C(F)(F)F)cc4)ccc3O[C@@H]2[C@H](CO)O1 9.41%, O=C(C[C@H]1C[C@H]2c3cc(NC(=O)Nc4ccc(C(F)(F)F)cc4)ccc3O[C@H]2[C@H](CO)O1)NCC1CC1 -13.1% [at 1.95 µM], O=C(C[C@H]1C[C@@H]2c3cc(NC(=O)Nc4ccc(C(F)(F)F)cc4)ccc3O[C@@H]2[C@@H](CO)O1)NCC1CC1 14.9%, COCCNC(=O)C[C@H]1C[C@H]2c3cc(NC(=O)Nc4ccc(C(F)(F)F)cc4)ccc3O[C@H]2[C@H](CO)O1 -7.9% [at 1.95 µM], CC(C)(C)[S@](=O)N1Cc2cc(C(=O)NCc3ccc4c(c3)OCO4)nc(-c3cccc(-c4cccnc4)c3)c2[C@@H]1CCO 32.4% [at 35 µM], O=C(C[C@@H]1C=C[C@@H](NC(=O)CCN2CCCCC2)[C@H](CO)O1)Nc1ccc(-c2ccccc2)cc1 21.5%, CC(C)c1cn(CC[C@@H]2CC[C@H](NS(=O)(=O)c3ccc(F)cc3)[C@H](CO)O2)nn1 -12.5%, N#C[C@@H]1[C@H](c2ccccc2)[C@H](CO)N1S(=O)(=O)c1ccc(-c2ccccc2)cc1 15.3%, C[C@@H]1CN([C@@H](C)CO)C(=O)c2cc(C3=CCCCC3)cnc2O[C@@H]1CN(C)C(=O)c1cccc(F)c1 24.7%, C[C@H](NC(=O)C[C@@H]1C[C@@H]2c3cc(NC(=O)CC4CC4)ccc3O[C@@H]2[C@H](CO)O1)c1ccccc1 8.12% [at 35 µM], O=C(C[C@H]1C[C@H]2c3cc(NC(=O)Nc4ccc(C(F)(F)F)cc4)ccc3O[C@H]2[C@@H](CO)O1)NCc1ccc(Cl)cc1 -6.14% [at 7.5 µM], CO[C@@H]1CN(C)C(=O)c2cc(NC(=O)Nc3c(C)noc3C)ccc2OC[C@@H](C)N(C(=O)Nc2cccc(Cl)c2)C[C@H]1C 14.7%, C[C@H](CO)N1C[C@H](C)[C@@H](CN(C)C(=O)NC2CCCCC2)Oc2c(NC(=O)Nc3ccc(C(F)(F)F)cc3)cccc2C1=O 28.8%, C[C@@H]1CN([C@H](C)CO)C(=O)c2cccc(NC(=O)Nc3ccc(C(F)(F)F)cc3)c2O[C@H]1CN(C)C(=O)NC1CCCCC1 34.6%, C[C@H](CO)N1C[C@H](C)[C@@H](CN(C)C(=O)NC2CCCCC2)Oc2c(NC(=O)Nc3ccc(F)cc3)cccc2C1=O 20.1%, CC(C)NC(=O)N(C)C[C@H]1Oc2c(NC(=O)Nc3ccc(C(F)(F)F)cc3)cccc2C(=O)N([C@@H](C)CO)C[C@H]1C 34.2% [at 8 µM], Cc1ccc(-c2cnc3c(c2)C(=O)N([C@@H](C)CO)C[C@@H](C)[C@@H](CN(C)C(=O)c2cccc(F)c2)O3)cc1 28.4%, CC(C)[C@H](C)NC(=O)N(C)C[C@@H]1OCc2ccccc2-c2ccccc2C(=O)N([C@@H](C)CO)C[C@H]1C -10.9% [at 1.95 µM], CO[C@H]1CN(C)C(=O)c2ccc(NS(=O)(=O)c3ccc(C)cc3)cc2OC[C@@H](C)N(C(=O)NC(C)C)C[C@H]1C 6.95%, C[C@@H]1CN([C@H](C)CO)S(=O)(=O)c2ccc(C#CCC3CCCC3)cc2O[C@@H]1CN(C)C(=O)CC1CC1 36.7%, Cc1noc(C)c1NC(=O)N[C@@H]1CC[C@H](CC(=O)Nc2ccc(-c3ccccc3)cc2)O[C@@H]1CO 42%, CCN1C[C@@H](C)[C@H](OC)CN(C)C(=O)c2cc(NC(=O)NC(C)C)ccc2OC[C@H]1C 16.9%, CC(C)CC#Cc1ccc2c(c1)O[C@H](CN(C)Cc1cccnc1)[C@H](C)CN([C@@H](C)CO)S2(=O)=O 26.5%
